# Data taken from PubChem BioAssay (Tox21).
# Values joined by “and” are separate entries in the source; they are usually repeats but may differ in a detail not shown here. Equal entries are not always repeated. Inconclusive results are not listed. Entries that show only a call come without a potency. Values without a mark were called inactive. Active and inactive are the calls of the source. The call rests on the fitted dose curve; in most records, active means well fitted activation curve with a large enough effect in the repeat runs; inconclusive means weak or mixed curves; inactive means flat fitted curve, though single readings scatter.
# Assay: A CellTox Green Cytotoxicity Assay to monitor cytotoxicity in HepG2 cells - 24 hour (AID 1224878); further: nearly all actives have a fitted effect of over 45% in size
# Conditions: CellTox Green fluorescence; series mostly up to 76.8 µM
# Method in brief: (§1)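 First, HepG2 cells (600/well) mixed with reagent were plated; second, after 5 h at 37 C they received compounds via pintool; third, fluorescence was measured at 0 h through 40 h at 8 h intervals.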
# Potency means the concentration at half of the fitted maximal effect.
Compound,Potency,cytotoxicity
O=c1[nH]c2ccccc2n1CCCN1CCN(C(c2ccccc2)c2ccccc2)CC1,23.9 µM (active),
CC1=Nc2ccccc2C1(C)C,49 µM (active),
CC(=O)[C@H]1CC[C@H]2[C@@H]3CCC4=CC(=O)CC[C@]4(C)[C@H]3CC[C@]12C,inactive,
CCCc1ccc(OCC(=O)N2CCN(C(=O)COc3ccc(CCC)cc3OC)CC2)c(OC)c1,26.8 µM (active),
O=[N+]([O-])c1ccc(O)cc1C(F)(F)F,inactive,
OC[C@H]1O[C@H](O[C@H]2O[C@H](CO)[C@@H](O)[C@H](O)[C@H]2O)[C@H](O)[C@@H](O)[C@@H]1O,inactive,
CCCC(=O)OCOC(=O)C1=C(C)NC(C)=C(C(=O)OC)C1c1cccc(Cl)c1Cl (stereo not drawn),inactive,
COc1cc(S(=O)(=O)O)c(C)cc1N=Nc1c(O)ccc2cc(S(=O)(=O)O)ccc12,inactive,
CC[N+](CC)(CC)CCOc1ccc(/C=C/c2ccccc2)cc1,inactive,
O=C(Nc1ccc2c(O)c(N=Nc3ccc(N=Nc4ccc(S(=O)(=O)O)cc4)cc3)c(S(=O)(=O)O)cc2c1)c1ccccc1,inactive,
CCCC[P+](C)(CCCC)CCCC,inactive,
Nc1cc(Cl)c(O)c(Cl)c1,inactive,
Clc1nnc(Cl)c2ccccc12,inactive,
CCCCCCCCCCCC(=O)OCC(C)OC(=O)CCCCC(=O)O (stereo not drawn),inactive,
CCOC(=O)c1ccc(C2CCC(NC[C@H](O)COc3ccc(O)c(NS(C)(=O)=O)c3)CC2)cc1 (stereo partly drawn),50.7 µM (active),
Cc1c(C)c2c(c(C)c1O)CC[C@@](C)(CCC[C@H](C)CCC[C@H](C)CCCC(C)C)O2,inactive,
COc1ccc2c(c1)c(CC(=O)OC/C=C(\C)CC/C=C(\C)CCC=C(C)C)c(C)n2C(=O)c1ccc(Cl)cc1,inactive,

Compound,Potency,cytotoxicity
C=CC(=O)Nc1cc2c(Nc3ccc(F)c(Cl)c3)ncnc2cc1OCCCN1CCOCC1,10.7 µM (active),
Cc1cc(C(C)(C)C)cc(C)c1CC1=NCCN1,inactive,
CCCCN(CCCC)CC(O)c1cc(Cl)cc2c1-c1ccc(Cl)cc1/C2=C/c1ccc(Cl)cc1 (stereo not drawn),23.9 µM (active),
NC[C@H]1O[C@H](O[C@H]2[C@H](O[C@@H]3O[C@H](CO)[C@@H](O)[C@H]3O)C(O)[C@H](N)C[C@@H]2N)[C@H](N)[C@@H](O)[C@@H]1O (stereo partly drawn),,9.58% [at 6.97 µM]
O=C(O)c1cc(O)c2ccccc2c1O,43.6 µM (active),
C[C@@H](O)[C@H](N)C(=O)O,,5.91% [at 15.8 µM]
COC1=C(OC)C(=O)C(CCCCCCCCCCO)=C(C)C1=O,inactive,
CCCC(=O)OCCc1ccccc1,43.6 µM (active),
C#C[C@]1(OC(C)=O)CC[C@H]2[C@@H]3CCC4=C/C(=N/O)CC[C@@H]4[C@H]3CC[C@@]21CC,inactive,
CCOC(=O)Cn1cccc1-c1nc(-c2ccc(OC)cc2)c(-c2ccc(OC)cc2)s1,inactive,
O=C1NC(=O)[C@@H]2CC=CC[C@H]12,inactive,
O=S(=O)(O)c1ccc(N=Nc2c(O)ccc3ccccc23)cc1,inactive,
O=C(/C=C/c1ccccc1)OC/C=C/c1ccccc1,inactive,
NC(=O)c1cccc([N+](=O)[O-])c1,inactive,
C=Cc1cccc(C)c1,inactive,
CCCCCCCCCCCCOCCOCCOCCOCCOCCOCCOCCOCCOCCO,23.9 µM (active),

# Assay: A CellTox Green Cytotoxicity Assay to monitor cytotoxicity in HepG2 cells - 40 hour (AID 1224879); further: nearly all actives have a fitted effect of over 40% in size
# Conditions: CellTox Green fluorescence; series mostly up to 76.8 µM
# Method in brief: as §1
Compound,Potency,cytotoxicity increase
O=c1[nH]c2ccccc2n1CCCN1CCN(C(c2ccccc2)c2ccccc2)CC1,23.9 µM (active),
CC1=Nc2ccccc2C1(C)C,38.9 µM (active),
CC(=O)[C@H]1CC[C@H]2[C@@H]3CCC4=CC(=O)CC[C@]4(C)[C@H]3CC[C@]12C,54.6 µM (active) and 43.6 µM (active),
CCCc1ccc(OCC(=O)N2CCN(C(=O)COc3ccc(CCC)cc3OC)CC2)c(OC)c1,21.3 µM (active),
OC[C@H]1O[C@H](O[C@H]2O[C@H](CO)[C@@H](O)[C@H](O)[C@H]2O)[C@H](O)[C@@H](O)[C@@H]1O,inactive,
CCCC(=O)OCOC(=O)C1=C(C)NC(C)=C(C(=O)OC)C1c1cccc(Cl)c1Cl (stereo not drawn),inactive,
COc1cc(S(=O)(=O)O)c(C)cc1N=Nc1c(O)ccc2cc(S(=O)(=O)O)ccc12,inactive,
O=C(Nc1ccc2c(O)c(N=Nc3ccc(N=Nc4ccc(S(=O)(=O)O)cc4)cc3)c(S(=O)(=O)O)cc2c1)c1ccccc1,inactive,
CCCC[P+](C)(CCCC)CCCC,inactive,
Nc1cc(Cl)c(O)c(Cl)c1,inactive,
Clc1nnc(Cl)c2ccccc12,inactive,
CCCCCCCCCCCC(=O)OCC(C)OC(=O)CCCCC(=O)O (stereo not drawn),inactive,
CCOC(=O)c1ccc(C2CCC(NC[C@H](O)COc3ccc(O)c(NS(C)(=O)=O)c3)CC2)cc1 (stereo partly drawn),45.2 µM (active),
Cc1c(C)c2c(c(C)c1O)CC[C@@](C)(CCC[C@H](C)CCC[C@H](C)CCCC(C)C)O2,inactive,
COc1ccc2c(c1)c(CC(=O)OC/C=C(\C)CC/C=C(\C)CCC=C(C)C)c(C)n2C(=O)c1ccc(Cl)cc1,inactive,
C=CC(=O)Nc1cc2c(Nc3ccc(F)c(Cl)c3)ncnc2cc1OCCCN1CCOCC1,6.01 µM (active),
Cc1cc(C(C)(C)C)cc(C)c1CC1=NCCN1,inactive,
CCCCN(CCCC)CC(O)c1cc(Cl)cc2c1-c1ccc(Cl)cc1/C2=C/c1ccc(Cl)cc1 (stereo not drawn),23.9 µM (active),
NC[C@H]1O[C@H](O[C@H]2[C@H](O[C@@H]3O[C@H](CO)[C@@H](O)[C@H]3O)C(O)[C@H](N)C[C@@H]2N)[C@H](N)[C@@H](O)[C@@H]1O (stereo partly drawn),,9.38% [at 6.97 µM]
O=C(O)c1cc(O)c2ccccc2c1O,24.5 µM (active),
C[C@@H](O)[C@H](N)C(=O)O,,7.81% [at 15.8 µM]
COC1=C(OC)C(=O)C(CCCCCCCCCCO)=C(C)C1=O,inactive,
CCCC(=O)OCCc1ccccc1,49 µM (active),
C#C[C@]1(OC(C)=O)CC[C@H]2[C@@H]3CCC4=C/C(=N/O)CC[C@@H]4[C@H]3CC[C@@]21CC,inactive,
CCOC(=O)Cn1cccc1-c1nc(-c2ccc(OC)cc2)c(-c2ccc(OC)cc2)s1,inactive,
O=S(=O)(O)c1ccc(N=Nc2c(O)ccc3ccccc23)cc1,inactive,
O=C(/C=C/c1ccccc1)OC/C=C/c1ccccc1,inactive,
NC(=O)c1cccc([N+](=O)[O-])c1,inactive,
C=Cc1cccc(C)c1,inactive,
CCCCCCCCCCCCOCCOCCOCCOCCOCCOCCOCCOCCOCCO,23.9 µM (active),
